PubChem BioAssay AID1724 (National Center for Advancing Translational Sciences (NCATS), 2009)
Inconclusive results are not listed. The source made the active and inactive calls. Calls come from the whole dose curve; as a rule, active = well fitted inhibition curve with a large enough effect; inconclusive = small, poorly fitted or top-dose-only effect, or effect the other way; inactive = no such curve, though single readings can be large or run the other way.

Test: Confirmation Concentration-Response Assay for Inhibitors of the ERK Signaling Pathway using a Homogeneous Screening Assay
Details: HEK293 cells, hormone-stimulated phospho-ERK AlphaScreen; series mostly up to 40.9 µM
In short: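 Vasopressin-V1b-expressing HEK293 cells, seeded overnight in 1% FBS, pretreated 30 min at 37C with compounds, then stimulated 5 min with 25 nM vasopressin. Phospho-ERK read by AlphaScreen after lysis and 5 hr beads; AC50 from Hill fit, normalized to DMSO and vasopressin.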

Row | SMILES | Potency
1 | Cc1noc(NS(=O)(=O)c2ccc(NC(=O)COc3ccc(Cl)cc3Cl)cc2)c1C | inactive
2 | O=C(Nc1ccc(-c2cn3ccsc3n2)cc1)c1ccc(F)c(S(=O)(=O)N2CCOCC2)c1 | 12.6 µM (active)
3 | c1ccc(Oc2nc(NCc3ccco3)nc(NCc3ccco3)n2)cc1 | inactive
4 | COc1ccc(N=C2C(=Nc3ccc(OC)cc3)N(c3ccccc3)C(=S)N2C(=O)c2ccc(Cl)cc2)cc1 | 3.16 µM (active)
5 | COc1ccc(N=C2C(=Nc3ccc(OC)cc3)N(c3ccc(OC)cc3)C(=S)N2C)cc1 | 15.8 µM (active)
6 | CCN(C1CCCCC1)S(=O)(=O)c1ccc(S(=O)(=O)NCc2ccncc2)cc1 | inactive
7 | COc1ccc(C(=O)Nc2ccc(-c3ccc(C)o3)cc2)cc1S(=O)(=O)N1CCOCC1 | 10 µM (active)
8 | CNc1cccc2c1C(=O)c1ccccc1C2=O | 14.1 µM (active)
9 | CN(C)c1ccc(Nc2c3c4c(cccc4n(C)c2=O)C(=O)c2ccccc2-3)cc1 | 14.1 µM (active)
10 | CCCC(=O)N1CCN(c2ccc(NC(=O)c3cc4ccccc4o3)cc2Cl)CC1 | 7.94 µM (active)
11 | CCOC(=O)c1ccc(NC(=O)c2ccc(C)c(S(=O)(=O)N3CCOCC3)c2)cc1 | 8.91 µM (active)
12 | C=CS(=O)(=O)c1ccc(Oc2ccc(S(=O)(=O)C=C)cc2)cc1 | 7.08 µM (active)
13 | COc1ccc(CNc2ncnc3ccc(-c4cccc(NS(C)(=O)=O)c4)cc23)c(OC)c1 | 15.8 µM (active)
14 | O=S(=O)(c1ccccc1)N1CCN(c2cc(-c3ccccc3)nc3ncnn23)CC1 | 31.6 µM (active)
15 | CCOC(=O)c1ccc(NC(=O)c2cccc(S(=O)(=O)N3CCOCC3)c2)cc1 | 25.1 µM (active)
16 | COc1cc2ncnc(Nc3cccc(Cl)c3)c2cc1OC | inactive
17 | O=C(Nc1ccc(N2CCN(C(=O)c3ccco3)CC2)c(Cl)c1)c1cc2ccccc2o1 | 7.94 µM (active)
18 | Cc1cc(-c2ccccc2)n(-c2cc(N/N=C/c3ccccc3O)ncn2)n1 | inactive
19 | COC(=O)c1cc(-c2ccc(OC)c(OC)c2)on1 | 7.08 µM (active)
20 | CC(=O)N1CCC(=NNc2nc3ccccc3s2)CC1 | inactive
21 | N#CC(=C(/N)Sc1ccccc1N)/C(C#N)=C(/N)Sc1ccccc1N | 0.501 µM (active)
22 | CC(/C=C/c1ccccc1)=N\Nc1ccccc1[N+](=O)[O-] | inactive
